Several values for one entry are separate records, joined by “and”; a condition that tells them apart may be missing. Identical values can stand only once. Results filed as inconclusive are left out. Activity calls are given as the source filed them. The call rests on the fitted dose curve; in most records, active means well fitted activation curve with a large enough effect in the repeat runs; inconclusive means weak or mixed curves; inactive means flat fitted curve, though single readings scatter.
test: A CellTox Green Cytotoxicity Assay to monitor cytotoxicity in HepG2 cells - 32 hour (AID 1224883); details: CellTox Green fluorescence; series mostly up to 76.8 µM; cytotoxicity increase: at the top concentration; further: nearly all actives have a fitted effect of over 50% in size
In short: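 Cytotoxicity was tracked as dead-cell DNA fluorescence in HepG2 cells treated with test compounds at 37 C; each time-point value comes from one kinetic series spanning 0, 8, 16, 24, 32 and 40 h.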
On the % scale 0 is the no-effect control and ±100 the full control effect; potency means the concentration at half of the fitted maximal effect.

SMILES	cytotoxicity increase	Potency
Cc1cnccn1	-17.4% (inactive)	–
C/C=C/CO	0.552% (inactive)	–
ClC/C=C\CCl	0.899% (inactive)	–
CN1[C@@H]2CC[C@@H]1CC(OC(=O)C(CO)c1ccccc1)C2 (stereo not given in full)	-1.46% [at 35.3 µM] (inactive)	–
O=C1OC(=O)c2ccc3c4c(ccc1c24)C(=O)OC3=O	-1.19% (inactive)	–
O=S(O)O	-11% [at 15.8 µM] (inactive)	–
C[Si](C)O[Si](C)C	1.43% (inactive)	–
O=C1C=CC(=O)N1c1ccccc1	–	13.8 µM (active)
CN1[C@@H]2CC[C@H]1CC(OC(=O)C(CO)c1ccccc1)C2 (stereo not given in full)	–	inactive
Clc1ccc(C(c2ccccc2Cl)C(Cl)Cl)cc1 (stereo not given)	3.82% [at 35.3 µM] (inactive)	–
CCCC(O)C(O)CO (stereo not given)	0.996% (inactive)	–
CCOC(OCC)C(=O)c1ccccc1	-1.4% (inactive)	–
CCN(CC)c1cccc(C)c1	-5.25% (inactive)	–
O=Nc1ccc(NO)cc1	-9.42% (inactive)	–
COC(=O)NCCC[Si](OC)(OC)OC	5.21% (inactive)	–
Cc1c(C(=O)O)cccc1[N+](=O)[O-]	-3.4% (inactive)	–
CCC(C)c1ccccc1 (stereo not given)	-9.6% (inactive)	–
Cc1cccc(C)n1	1.36% (inactive)	–

SMILES	cytotoxicity increase	Potency
CCc1cccc(C)c1	-11.1% (inactive)	–
O=C(O)Cc1ccc(OCCNC[C@H](O)c2ccccc2)cc1	-8.34% [at 35.3 µM] (inactive)	–
CCOC(/C=C(\C)CCC=C(C)C)OCC	-9.14% (inactive)	–
CN1CN(C)CN(C)C1	-6.03% (inactive)	–
C1CC(COCC2CO2)CCC1COCC1CO1 (stereo not given)	-0.371% (inactive)	–
O=C1OC(OC(=O)c2cccnc2Nc2cccc(C(F)(F)F)c2)c2ccccc21 (stereo not given)	2.5% [at 35.3 µM] (inactive)	–
CCc1cccc(CC)c1NC(=O)C(=O)O	10.1% (inactive)	–
CCCCCCCC/C=C\CCCCCCCC(=O)NCc1ccc(O)c(OC)c1	1.2% [at 35.3 µM] (inactive)	–
CCCCCCCCCCCCCOP(=O)(O)O	-12.4% (inactive)	–
OCCC(O)CO (stereo not given)	26.5% (inactive)	–
C=CC(=O)OCCN(CC)CC	0.481% (inactive)	–
COC(=O)[C@]1(C)CCC[C@@]2(C)[C@H]1CC=C1C=C(C(C)C)CC[C@@H]12	–	24.5 µM (active)
CCC1(c2cnc[nH]2)Cc2ccccc2C1	-9.14% [at 35.3 µM] (inactive)	–
CC1=C(/C=C/C(C)=C/C=C/C(C)=C/C(=O)Nc2ccc(O)cc2)C(C)(C)CCC1	–	50.2 µM (active) and 26.8 µM (active)
CC[N+](CC)(CC)Cc1ccccc1	13% (inactive)	–
CC(C)c1ccccc1N	3.03% (inactive)	–
CCC(=O)OCCc1ccccc1	7.63% (inactive)	–

test: A CellTox Green Cytotoxicity Assay to monitor cytotoxicity in HEK293 cells - 8 hour (AID 1224884); details: CellTox Green fluorescence; series mostly up to 76.8 µM; cytotoxicity increase: at the top concentration; further: nearly all actives have a fitted effect of over 35% in size
In short: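 Real-time, in one plate: 600 HEK293 cells/well with dead-cell DNA dye, pinned compound after 5 h, 37 C incubation over 40 h; viable cells give no appreciable fluorescence.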

SMILES	cytotoxicity increase	Potency
Cc1cnccn1	-4.21% (inactive)	–
C/C=C/CO	-7.38% (inactive)	–
ClC/C=C\CCl	-2.7% (inactive)	–
CN1[C@@H]2CC[C@@H]1CC(OC(=O)C(CO)c1ccccc1)C2 (stereo not given in full)	9.52% [at 35.3 µM] (inactive)	–
O=C1OC(=O)c2ccc3c4c(ccc1c24)C(=O)OC3=O	-10.4% (inactive)	–
O=S(O)O	0.551% [at 15.8 µM] (inactive)	–
C[Si](C)O[Si](C)C	13.9% (inactive)	–
O=C1C=CC(=O)N1c1ccccc1	–	24.5 µM (active)
CN1[C@@H]2CC[C@H]1CC(OC(=O)C(CO)c1ccccc1)C2 (stereo not given in full)	–	inactive
Clc1ccc(C(c2ccccc2Cl)C(Cl)Cl)cc1 (stereo not given)	–	inactive
CCCC(O)C(O)CO (stereo not given)	0.555% (inactive)	–
CCOC(OCC)C(=O)c1ccccc1	7.66% (inactive)	–
CCN(CC)c1cccc(C)c1	-8.38% (inactive)	–
O=Nc1ccc(NO)cc1	-1.66% (inactive)	–
COC(=O)NCCC[Si](OC)(OC)OC	-9.39% (inactive)	–
Cc1c(C(=O)O)cccc1[N+](=O)[O-]	-3.96% (inactive)	–
CCC(C)c1ccccc1 (stereo not given)	2.71% (inactive)	–
Cc1cccc(C)n1	-9.73% (inactive)	–

SMILES	cytotoxicity increase	Potency
CCc1cccc(C)c1	-6.88% (inactive)	–
O=C(O)Cc1ccc(OCCNC[C@H](O)c2ccccc2)cc1	-1.38% [at 35.3 µM] (inactive)	–
CCOC(/C=C(\C)CCC=C(C)C)OCC	-17.5% (inactive)	–
CN1CN(C)CN(C)C1	7.82% (inactive)	–
C1CC(COCC2CO2)CCC1COCC1CO1 (stereo not given)	-1.55% (inactive)	–
O=C1OC(OC(=O)c2cccnc2Nc2cccc(C(F)(F)F)c2)c2ccccc21 (stereo not given)	-0.337% [at 35.3 µM] (inactive)	–
CCc1cccc(CC)c1NC(=O)C(=O)O	22.4% (inactive)	–
CCCCCCCC/C=C\CCCCCCCC(=O)NCc1ccc(O)c(OC)c1	2.08% [at 35.3 µM] (inactive)	–
CCCCCCCCCCCCCOP(=O)(O)O	-2.9% (inactive)	–
OCCC(O)CO (stereo not given)	0.047% (inactive)	–
C=CC(=O)OCCN(CC)CC	-0.148% (inactive)	–
COC(=O)[C@]1(C)CCC[C@@]2(C)[C@H]1CC=C1C=C(C(C)C)CC[C@@H]12	–	38.9 µM (active)
CCC1(c2cnc[nH]2)Cc2ccccc2C1	3.56% [at 35.3 µM] (inactive)	–
CC1=C(/C=C/C(C)=C/C=C/C(C)=C/C(=O)Nc2ccc(O)cc2)C(C)(C)CCC1	–	inactive
CC[N+](CC)(CC)Cc1ccccc1	0.321% (inactive)	–
CC(C)c1ccccc1N	-6.03% (inactive)	–
CCC(=O)OCCc1ccccc1	-7.05% (inactive)	–
